Assay results: PubChem BioAssay (NCI)
This is part of a sample that, as a whole, favours compounds with a hit. Of some 79,000 tested, about 15% had one in any assay. A number with no mark means an inactive call. The source made the active and inactive calls. Rule as the data show it: active = growth inhibition above about 70%; inactive = the rest.

Key:
[1] = NCI Yeast Anticancer Drug Screen. Data for the rad50 strain (AID 155);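 also: 0% = growth of vehicle-only cultures of the same strain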; conditions: S. cerevisiae rad50 strain growth inhibition, hits give high values
Outline: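 Genetically altered yeast (DNA repair pathway); compound treatment; growth inhibition vs vehicle ctrl.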

[2] = NCI Yeast Anticancer Drug Screen. Data for the mec2-1 strain (AID 157); conditions: S. cerevisiae mec2-1 strain, hits give high values
Outline: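 Cells of the genetically defined mec2-1 yeast strain are incubated with test compound. Inhibition of growth is calculated against vehicle-treated controls.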

[3] = NCI Yeast Anticancer Drug Screen. Data for the sgs1 mgt1 strain (AID 161);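 also: 0% = growth of cultures given vehicle only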; conditions: S. cerevisiae sgs1 mgt1 strain, hits give high values
Outline: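 Inhibition of yeast growth, normalised to vehicle-treated controls, is reported for a strain bearing genetic alterations in DNA damage repair.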

[4] = NCI Yeast Anticancer Drug Screen. Data for the cln2 rad14 strain (AID 165);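 also: 0% = growth equal to vehicle treated cultures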; conditions: S. cerevisiae cln2 rad14 strain, hits give high values
Outline: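 The screen exposed genetically defined yeast (cln2 rad14) to test compounds and scored growth inhibition relative to vehicle-treated controls.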

[5] = NCI Yeast Anticancer Drug Screen. Data for the bub3 strain (AID 167); conditions: S. cerevisiae bub3 mutant strain, hits give high values
Outline: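 Yeast carrying a defined mutation is treated with each compound, and growth is compared with that of vehicle-exposed cells to give inhibition.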

[6] = NCI Yeast Anticancer Drug Screen. Data for the mlh1 rad18 strain (AID 175); conditions: S. cerevisiae mlh1 rad18 strain growth inhibition, hits give high values
Outline: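 Compound-treated yeast growth, normalised to vehicle controls. Strain bears defined DNA repair mutations.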

[7] = at 5.0 µM (retest, dose inferred, filed as 0.5)
[8] = at 50.0 µM (retest, dose inferred, filed as 5.0)

Row | Structure (SMILES) | growth inhibition [1, 7] | growth inhibition [1, 8] | growth inhibition ([1]; at 50.0 µM) | growth inhibition [2, 7] | growth inhibition [2, 8] | growth inhibition ([2]; at 50.0 µM) | growth inhibition [3, 7] | growth inhibition [3, 8] | growth inhibition ([3]; at 50.0 µM) | growth inhibition [4, 7] | growth inhibition [4, 8] | growth inhibition ([4]; at 50.0 µM) | growth inhibition [5, 7] | growth inhibition [5, 8] | growth inhibition ([5]; at 50.0 µM) | growth inhibition [6, 7] | growth inhibition [6, 8] | growth inhibition ([6]; at 50.0 µM)
1 | Oc1ccc(/C=N/NC(=S)Nc2ccccc2)nc1 | 1% | 53% | 82.8% (active) | 4% | 60% | 86.8% (active) | 6% | 69% | 82.8% (active) | -9% | 42% | 68.7% | 11% | 72% (active) | 84.3% (active) | 0% | 78% (active) | 84.2% (active)
2 | CCN(CC)CCOC(=O)Cc1cccc2c(=O)cc(-c3cccs3)oc12 | 18% | 17% | 18.7% | 9% | 16% | -9.35% | 14% | 18% | -16.4% | 17% | 17% | 8.25% | 4% | 14% | -20.6% | 10% | 16% | -36%
3 | Cc1ccc(N=c2cc(-c3ccccc3)oc3ccccc23)c(C)c1 | 1% | 74% (active) | 3% | -11% | 48% | -12.4% | 3% | 93% (active) | 11% | 5% | 51% | 8.1% | 11% | 94% (active) | 5.6% | 4% | 94% (active) | 18.6%
4 | O=C(Nc1ccc(F)cc1)ON=C1CCCCC1 | 56% | 99% (active) | 90.2% (active) | 46% | 100% (active) | 92.3% (active) | 56% | 99% (active) | 91.5% (active) | 33% | 99% (active) | 90.8% (active) | 45% | 66% | 91.1% (active) | 69% | 99% (active) | 90.4% (active)
5 | O=C(/C=C/C=C/c1ccccc1)c1ccco1 | -7% | -16% | 83% (active) | 14% | 5% | 90.3% (active) | -10% | 28% | 91.7% (active) | 4% | 28% | 50.4% | -6% | 57% | 91.9% (active) | -19% | 44% | 76% (active)
6 | O=C(O)c1ccc2c(c1)CC1(C2)Cc2cc3c(cc2C1=O)CCC3 (configuration not stated) | 34% | 34% | 84.3% (active) | 22% | 22% | 83.8% (active) | 19% | 19% | 79.5% (active) | 21% | 21% | 83.1% (active) | 12% | 12% | 81.8% (active) | 25% | 25% | 79.9% (active)
7 | Cc1ccc(N=NC(C(=O)c2ccccc2)C(=O)c2ccccc2)cc1 | 7% | 94% (active) | 93% (active) | -3% | 97% (active) | 93.3% (active) | 14% | 92% (active) | 91.3% (active) | 7% | 94% (active) | 87.9% (active) | -3% | 95% (active) | 93.1% (active) | -2% | 95% (active) | 92.5% (active)
8 | N=C(N)c1ccc(Nc2ccc(-c3cc4ccc(C(=N)N)cc4[nH]3)cc2)cc1 | 99% (active) | 98% (active) | 98.5% (active) | 99% (active) | 99% (active) | 98.8% (active) | 99% (active) | 99% (active) | 98.8% (active) | 99% (active) | 98% (active) | 98.3% (active) | 99% (active) | 98% (active) | 99% (active) | 99% (active) | 98% (active) | 98.5% (active)
9 | Cc1ccc2c(ccc(CC(=S)[S-])[n+]2C)c1 | 10% | 41% | 58.2% | 11% | 21% | 51.6% | 11% | 46% | 66.3% | 10% | 37% | 47.3% | 3% | 38% | 61.5% | 4% | 41% | 90.2% (active)
10 | COc1cc(C(c2cc3c(cc2O)OCO3)N2CCOCC2)cc(OC)c1OC (configuration not stated) | 0% | 23% | 35.5% | -23% | 13% | 67.7% | -3% | 28% | 17% | 4% | 8% | 20.6% | 2% | 11% | 7.1% | -4% | 21% | 19%
11 | O=c1c(NO)c([N+](=O)[O-])cnn1-c1ccccc1 | 25% | 51% | 14.5% | 8% | 18% | 2.4% | -7% | -2% | 29.4% | 13% | 31% | 34.4% | -2% | 28% | -3.6% | -23% | -5% | -0.5%
12 | CCOC(=O)C(=CNC(=S)Nc1c(CC)cccc1C(C)(C)C)C(=O)OCC | 6% | 74% (active) | 85.2% (active) | -13% | 44% | 75.5% (active) | -2% | 27% | 77% (active) | 1% | 52% | 76.3% (active) | -11% | 58% | 84.2% (active) | -11% | 67% | 86.8% (active)
13 | CCN(CC)CCCNc1nccc2c(C)c3[nH]c4ccncc4c3cc12 | 41% | 54% | 59.4% | 18% | 33% | -2% | 38% | 43% | -1.7% | 19% | 23% | 10.1% | 24% | 22% | -6.45% | 48% | 64% | -36.5%
14 | CCOC(=O)c1c(C)[nH]c(C(c2ccccc2)c2[nH]c(C)c(C(=O)OCC)c2C)c1C | -2% | 65% | 44% | -4% | 64% | 43.4% | 7% | 69% | 66.5% | 0% | 86% (active) | 75.2% (active) | -5% | 80% (active) | 46.2% | 5% | 74% (active) | 48.8%
15 | CC(=O)Nc1ccc(C(=O)n2[nH]c(C)c(/C=C3\C(=O)C=Cc4ccccc43)c2=O)cc1 | 27% | 100% (active) | 99.2% (active) | 19% | 100% (active) | 99.5% (active) | 15% | 99% (active) | 99.4% (active) | -10% | 99% (active) | 98.7% (active) | 24% | 100% (active) | 99.2% (active) | 42% | 99% (active) | 99% (active)
16 | O=S(=O)(c1ccc(OCC(O)COc2ccc(S(=O)(=O)c3ccc(OCC4CO4)cc3)cc2)cc1)c1ccc(OCC2CO2)cc1 (configuration not stated) | -5% | -9% | 21.6% | 4% | 11% | 37.2% | 0% | 19% | 63.1% | 3% | 25% | 2.95% | -4% | -2% | -20.5% | 8% | 29% | 78.1% (active)
17 | COc1cnn(-c2ccccc2)c(=O)c1SCc1ccc(Cl)c(Cl)c1 | -3% | 7% | 42.5% | -3% | 33% | 7.95% | 1% | 62% | 71.2% (active) | -6% | 23% | 49.9% | 2% | 51% | 53% | -4% | 25% | 37.4%
18 | CCCCCCCCCCCCCCCCNC(=S)N/C=C(/C#N)C(=O)OC | 78% (active) | 99% (active) | 99% (active) | 89% (active) | 99% (active) | 99.2% (active) | 39% | 99% (active) | 99.2% (active) | 67% | 98% (active) | 98.8% (active) | 99% (active) | 99% (active) | 99.4% (active) | 57% | 99% (active) | 99.2% (active)
19 | O=C(O)c1ccc2c3c(ncnc13)-c1ccccc1C2=O | 22% | 96% (active) | 62% | 43% | 98% (active) | 45% | 10% | 86% (active) | 61% | 36% | 88% (active) | 34.5% | 36% | 90% (active) | 55.5% | 28% | 98% (active) | 74.6% (active)
